Results: publication PMC4336329 (PLoS ONE, 2015)
The whole screen tested about 310,000 compounds, of which about 14,000 (4.5%) showed an effect of 50% or more. The effect is printed as a negative number. The full list was thinned out, with strong results kept by preference.
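Note: peak tail current of the secondary pulse compared with the same well before compound.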

These molecules were tested against human ether-à-go-go-related gene (hERG) potassium channel (human, UniProt Q12809) (assay: primary screen, population patch clamp on CHO cells stably expressing hERG; higher = less effect of the substance).
human ether-à-go-go-related gene (hERG) potassium channel, sequence (Q12809 whole entry, looked up): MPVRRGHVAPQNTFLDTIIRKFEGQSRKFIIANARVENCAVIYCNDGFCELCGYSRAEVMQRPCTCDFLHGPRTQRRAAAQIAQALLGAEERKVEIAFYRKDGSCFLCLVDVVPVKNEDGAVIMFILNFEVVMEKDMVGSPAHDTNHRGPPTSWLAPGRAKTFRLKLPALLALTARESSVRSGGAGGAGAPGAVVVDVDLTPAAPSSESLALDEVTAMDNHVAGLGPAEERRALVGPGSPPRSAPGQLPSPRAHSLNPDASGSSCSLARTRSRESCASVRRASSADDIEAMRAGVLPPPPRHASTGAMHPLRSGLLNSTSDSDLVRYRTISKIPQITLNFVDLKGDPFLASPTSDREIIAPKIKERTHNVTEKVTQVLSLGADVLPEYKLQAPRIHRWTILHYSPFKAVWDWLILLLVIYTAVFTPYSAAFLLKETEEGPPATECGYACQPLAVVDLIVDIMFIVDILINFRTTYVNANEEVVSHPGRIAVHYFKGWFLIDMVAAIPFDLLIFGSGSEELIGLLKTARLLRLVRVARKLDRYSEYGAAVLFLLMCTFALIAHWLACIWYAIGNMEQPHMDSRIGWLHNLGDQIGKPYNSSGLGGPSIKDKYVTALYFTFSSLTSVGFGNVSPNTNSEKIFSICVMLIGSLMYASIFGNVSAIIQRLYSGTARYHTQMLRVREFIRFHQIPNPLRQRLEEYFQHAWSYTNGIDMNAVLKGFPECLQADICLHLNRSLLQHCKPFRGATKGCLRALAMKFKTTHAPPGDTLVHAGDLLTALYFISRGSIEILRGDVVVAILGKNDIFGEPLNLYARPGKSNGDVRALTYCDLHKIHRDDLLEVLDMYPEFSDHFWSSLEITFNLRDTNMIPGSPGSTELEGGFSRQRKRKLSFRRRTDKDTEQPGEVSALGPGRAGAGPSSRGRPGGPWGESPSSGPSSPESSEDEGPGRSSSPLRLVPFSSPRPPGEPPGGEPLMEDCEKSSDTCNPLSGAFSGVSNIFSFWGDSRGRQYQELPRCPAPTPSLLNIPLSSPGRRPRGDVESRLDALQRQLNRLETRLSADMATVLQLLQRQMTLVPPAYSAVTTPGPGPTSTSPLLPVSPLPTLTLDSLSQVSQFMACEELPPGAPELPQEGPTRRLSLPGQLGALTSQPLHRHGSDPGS
For CCOc1ccc(NS(=O)(=O)c2ccc(C(=O)N3CCCCC3)cc2)cc1, the “hERG current change (%, negative = inhibition) at 10uM” value was -9.46%.
In the case of O=C(C1CC(=O)N(c2ccc(F)cc2)C1)N1CCC(c2nc3ccccc3[nH]2)CC1 (centres unmarked), the “hERG current change (%, negative = inhibition) at 10uM” value is reported as -63.8%.
In the case of CCOc1ccc(-n2ccnc2SCC(=O)N2CCCc3ccccc32)cc1, the “hERG current change (%, negative = inhibition) at 10uM” value is reported as -13.7%.
In the case of CCN(Cc1ccccc1)S(=O)(=O)c1cc(C(=O)OC)n(C)c1, the “hERG current change (%, negative = inhibition) at 10uM” value is reported as -32.9%.
For CN(C)CCCN(C(=O)c1ccc2c(c1)OCCO2)c1nc2ccc(Cl)cc2s1.Cl, the “hERG current change (%, negative = inhibition) at 10uM” value was -39.9%.
In the case of Cc1ccc(/C=C(\NC(=O)c2ccc(C)cc2)C(=O)NCCCn2ccnc2)cc1, the “hERG current change (%, negative = inhibition) at 10uM” value is reported as -84.9%.
COc1ccccc1N1CCN(CCCNc2c(C)c(=O)n(C)c(=O)n2C)CC1 was tested, and the “hERG current change (%, negative = inhibition) at 10uM” value was -5.42%.
In the case of COc1ccc(C(=O)CCN2CCc3cc(OC)c(OC)cc3C2)cc1.Cl, the “hERG current change (%, negative = inhibition) at 10uM” value is reported as -69.1%.
With Cc1ccc(CN2CC3CC(C2)c2cccc(=O)n2C3)cc1 (centres unmarked) the “hERG current change (%, negative = inhibition) at 10uM” value was -5.29%.
CC1=CCC2C(=O)N(CCc3c[nH]c4ccccc34)C(=O)C2C1 (centres unmarked) was tested, and the “hERG current change (%, negative = inhibition) at 10uM” value was -9.31%.
COc1ccc(-n2ncc3c2CC(C)(C)CC3NC(=O)c2c(C)cc(=O)oc2C)cc1 (centres unmarked) was tested, and the “hERG current change (%, negative = inhibition) at 10uM” value was -51.1%.
With Cc1nc2c3cc(F)ccc3n(Cc3ccccc3F)c2s1 the “hERG current change (%, negative = inhibition) at 10uM” value was -5.77%.
In the case of O=C(CSC1=NS(=O)(=O)c2cc(Cl)ccc2N1)NCCc1ccccc1, the “hERG current change (%, negative = inhibition) at 10uM” value is reported as 15.4%.
In the case of OC(CN1CCN(Cc2ccccc2)CC1)Cn1c2ccccc2c2ccccc21 (centres unmarked), the “hERG current change (%, negative = inhibition) at 10uM” value is reported as -67.7%.
CC(=O)c1cccc(NC(=O)/C(=C\c2ccco2)NC(=O)c2cccs2)c1 was tested, and the “hERG current change (%, negative = inhibition) at 10uM” value was -9.8%.
In the case of COc1cccc(N2CCN(CC(=O)NCc3cccs3)CC2)c1, the “hERG current change (%, negative = inhibition) at 10uM” value is reported as -3.18%.
For Cc1cccc(/C(N)=N/OC(=O)COc2ccc(Cl)c(C)c2)c1, the “hERG current change (%, negative = inhibition) at 10uM” value was 13.2%.
With O=C1CC(c2cccc([N+](=O)[O-])c2)c2c(ccc3ccccc23)N1 (centres unmarked) the “hERG current change (%, negative = inhibition) at 10uM” value was 10.3%.
For CCCC(c1nnnn1Cc1ccc(F)cc1)N1CCN(C)CC1 (centres unmarked), the “hERG current change (%, negative = inhibition) at 10uM” value was -2.88%.
For Cc1cc(NC(=O)c2cccnc2)ccc1NC(=O)c1cc2ccccc2o1, the “hERG current change (%, negative = inhibition) at 10uM” value was 11.1%.
For O=c1[nH]nc(Cc2ccc3ccccc3n2)c2ccccc12, the “hERG current change (%, negative = inhibition) at 10uM” value was 1.36%.
With Cc1ccc(CN2CCC(n3nccc3NC(=O)C3CCOC3)CC2)cc1 (centres unmarked) the “hERG current change (%, negative = inhibition) at 10uM” value was -26.8%.
For COc1cccc(-c2cc(C(=O)N3CCN(C(=O)c4ccco4)CC3)on2)c1, the “hERG current change (%, negative = inhibition) at 10uM” value was -13.9%.
For COc1ccc(N2CCN(C(=O)COC(=O)CCOc3cc(C)ccc3C)CC2)cc1, the “hERG current change (%, negative = inhibition) at 10uM” value was 0.516%.
In the case of CN(C)C(=O)CSc1nc2ccccc2c(=O)[nH]1, the “hERG current change (%, negative = inhibition) at 10uM” value is reported as 22%.
CC1(C)C2CCC1(CS(=O)(=O)N1CCOCC1)C(=O)C2 (centres unmarked) was tested, and the “hERG current change (%, negative = inhibition) at 10uM” value was -1.75%.
CCOC(=O)C1CCN(Cc2cc(C(C)C)c(O)c(C(C)C)c2)CC1 was tested, and the “hERG current change (%, negative = inhibition) at 10uM” value was -41.3%.
For CC1CCN(C(=O)CCc2nnc(-c3ccccc3)o2)CC1, the “hERG current change (%, negative = inhibition) at 10uM” value was -5.83%.
For CCOCCCNC(=S)N1CCCN(c2nc3cc(C)c(C)cc3cc2C#N)CC1, the “hERG current change (%, negative = inhibition) at 10uM” value was -36.4%.
In the case of CCOC(=O)Cn1cc(C(=O)c2ccccc2F)c2ccccc21, the “hERG current change (%, negative = inhibition) at 10uM” value is reported as -71%.
In the case of COCCNC(=O)c1cccc(OC2CCN(Cc3ccc(C(=O)OC)cc3)CC2)c1, the “hERG current change (%, negative = inhibition) at 10uM” value is reported as -40.5%.
In the case of O=C1Nc2ccc(F)cc2C12Nc1ccccc1-c1nnc(SCc3ccccc3)nc1O2 (centres unmarked), the “hERG current change (%, negative = inhibition) at 10uM” value is reported as -13.2%.
O=C(c1ccc(Cl)cc1)C1CCCN(Cc2ccc3nonc3c2)C1 (centres unmarked) was tested, and the “hERG current change (%, negative = inhibition) at 10uM” value was -34.9%.
COc1ccc(N(C(=O)c2cnsn2)C(C(=O)NC2CCCCC2)c2ccncc2)cc1 (centres unmarked) was tested, and the “hERG current change (%, negative = inhibition) at 10uM” value was -26.7%.
In the case of Cc1oc(-c2cccc(Cl)c2)nc1CN1CCC(C(=O)NCCCN2CCCC2=O)CC1, the “hERG current change (%, negative = inhibition) at 10uM” value is reported as -38%.
For Cc1ccc(-n2c(O)c(/C=N/NC(=O)c3ccncc3)c(=O)[nH]c2=O)cc1C, the “hERG current change (%, negative = inhibition) at 10uM” value was 9.71%.
For COc1ccc2c(c1)c(C(=O)CN1CCN(Cc3ccccc3)CC1)c(C)n2C, the “hERG current change (%, negative = inhibition) at 10uM” value was -29.8%.
With CN(CC(=O)Nc1ccccc1Br)C(=O)c1cccn1C the “hERG current change (%, negative = inhibition) at 10uM” value was 16.2%.
For COc1cc(OC)c2ccc(=O)oc2c1C(CC(=O)N1CCCC(C)C1)c1ccc2c(c1)OCO2 (centres unmarked), the “hERG current change (%, negative = inhibition) at 10uM” value was 4.24%.
For Nc1nc(Cl)cc(-c2ccccc2)n1, the “hERG current change (%, negative = inhibition) at 10uM” value was -4.54%.
With CCN(C(=O)CSc1nc(-c2cccs2)nc2ccccc12)C1CCS(=O)(=O)C1 (centres unmarked) the “hERG current change (%, negative = inhibition) at 10uM” value was -95.6%.
With CC(C)(C)c1cc(CN2CCC(O)CC2)cc(C(C)(C)C)c1O the “hERG current change (%, negative = inhibition) at 10uM” value was -70.1%.
With N#Cc1nc(-c2ccccc2F)oc1NCc1cccc2c1OCO2 the “hERG current change (%, negative = inhibition) at 10uM” value was -24.9%.
With COc1ccc(CCNC(=O)c2ccccc2C(=O)NCCc2ccc(OC)c(OC)c2)cc1OC the “hERG current change (%, negative = inhibition) at 10uM” value was 3.48%.
With CCCOc1ccc(N2C(=O)CC(N(CCc3ccc(OC)c(OC)c3)C(=O)c3ccccc3)C2=O)cc1 (centres unmarked) the “hERG current change (%, negative = inhibition) at 10uM” value was -74.9%.
C=CC#CC1(O)CC(C)[N+](C)(C)CC1C.[I-] (centres unmarked) was tested, and the “hERG current change (%, negative = inhibition) at 10uM” value was 17.4%.
For NC(=O)CSc1nnc(-c2ccncc2)n1-c1ccc(Cl)cc1, the “hERG current change (%, negative = inhibition) at 10uM” value was -21.5%.
CC1CN(C(=O)CCc2ccccc2)C(C)CN1C(=O)CCc1ccccc1 (centres unmarked) was tested, and the “hERG current change (%, negative = inhibition) at 10uM” value was -60.4%.
In the case of CC(CC(=O)O)CC(=O)Nc1cc([N+](=O)[O-])ccc1O (centres unmarked), the “hERG current change (%, negative = inhibition) at 10uM” value is reported as -2.89%.
CCOC(=O)C1CCCN(S(=O)(=O)c2ccc3c4c(cccc24)C(=O)N3CC)C1 (centres unmarked) was tested, and the “hERG current change (%, negative = inhibition) at 10uM” value was -63.5%.
In the case of Cl.c1ccc(COC(CN2CCCCCC2)CN2CCCCCC2)cc1, the “hERG current change (%, negative = inhibition) at 10uM” value is reported as -63.6%.
CCOc1ccc(N2CC(C(=O)N3CCN(C(=O)c4ccco4)CC3)CC2=O)cc1 (centres unmarked) was tested, and the “hERG current change (%, negative = inhibition) at 10uM” value was -63.4%.
In the case of CCC(=O)Nc1cccc(-c2nc3ccc(C)cc3o2)c1, the “hERG current change (%, negative = inhibition) at 10uM” value is reported as -13.4%.
For Cc1ccc(C(=O)N/C(=C\c2ccc(F)cc2)C(=O)NCCCn2ccnc2)cc1, the “hERG current change (%, negative = inhibition) at 10uM” value was -77.5%.
In the case of CCN(C(=O)CSc1nc2ccccc2c(=O)n1-c1cccc(C)c1)C1CCS(=O)(=O)C1 (centres unmarked), the “hERG current change (%, negative = inhibition) at 10uM” value is reported as -14.9%.
In the case of Cc1ccc2c(c1)N(CCC(=O)NCCCOC(C)C)C(=O)C(C)O2 (centres unmarked), the “hERG current change (%, negative = inhibition) at 10uM” value is reported as -0.496%.
In the case of COCCCn1c(C(=O)N2CC(C)OC(C)C2)cc2c(=O)n3cccc(C)c3nc21 (centres unmarked), the “hERG current change (%, negative = inhibition) at 10uM” value is reported as 0.735%.
Cc1nc2scc(C)n2c(=O)c1S(=O)(=O)NCCc1ccc(Cl)cc1 was tested, and the “hERG current change (%, negative = inhibition) at 10uM” value was 7.69%.
For CC(=O)Nc1ccc(C(=O)Nc2cccc(S(=O)(=O)NC3=NCCC3)c2)cc1, the “hERG current change (%, negative = inhibition) at 10uM” value was 4.95%.
